Results on 57 compounds are retold here after PubChem BioAssay AID652017 (The Scripps Research Institute Molecular Screening Center, 2013).

Screen size: about 370,000 compounds; about 3,800 (1%) were called active. No stated cut-off is given here; in the data, active means activation above about 7.8%; inactive means the rest. This excerpt belongs to a sample that is enriched for actives.

The nature of the test: SMARCA2 (BRM) function activators, primary screen, cell-based, luminescence, high throughput (AID 652017).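 Further: 0% = vehicle wells and 100% = reference activator wells.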 As to conditions: MG213 cells, MMTV-luciferase reporter, dexamethasone, overnight; at 9.1 µM; stronger effect = higher value.
For the compound `CS(=O)(=O)c1ccc(C(=O)NNC(=O)c2cccs2)cc1`, the activation is -1.1% (inactive).
Turning to `Cc1cc(C(=O)NNC(=S)Nc2ccccc2C)cs1`, the activation is 8.64% (active).
Take `Cc1cc(C(=O)NN=C/C=C/c2ccco2)n[nH]1`: the activation was -4.94% (inactive).
For the compound `O=C(c1cc(-c2ccccc2O)on1)N1CCCC1`, the activation is 8.63% (active).
On to `Cc1ccc(NC(=O)C(=O)NCc2ccco2)c(C)c1`, for which the activation was 9.32% (active).
Regarding `COCOc1cccc(CN2CCC(C)(Oc3ccc(SC)cc3)C2)c1` (configuration not stated), the activation is -2.3% (inactive).
Regarding `CC(OC(=O)c1cccnc1Cl)C(=O)NC1CCCCC1` (configuration not stated), the activation was -0.77% (inactive).
For the compound `CCCOc1ccc(-c2nc(N)n[nH]2)cc1`, the activation is 8.06% (active).
`CC(C)C[C@H]1CNC(=O)C(=O)N1C[C@H]1CCCN1C[C@H](Cc1ccc(O)cc1)N1C[C@H](CC(C)C)N(CC2CCCCCC2)C(=O)C1=O`: the activation was 8.41% (active).
`COc1cc(NC(=O)C2CCCN(S(=O)(=O)c3ccc(C(C)(C)C)cc3)C2)cc(OC)c1` (configuration not stated): the activation is 2.08% (inactive).
Take `O=C(Nc1ccccc1)N1CCN(Cc2nc3ccccc3c(=O)[nH]2)CC1`: the activation is -4.04% (inactive).
As to `COC(=O)c1ccc(CSc2nnc(N)s2)o1`, the activation is -1.46% (inactive).
Regarding `O=C(O)c1ccc(COc2c(F)c(F)cc(F)c2F)o1`, the activation was 8.75% (active).
Consider `NC1=NN(c2cccc(C(=O)O)c2)C(=O)C1`, for which the activation is -1.73% (inactive).
Consider `Cc1ccc(S(=O)(=O)N(CC(=O)Nc2cccc([N+](=O)[O-])c2)Cc2ccc(Cl)cc2)cc1`, for which the activation was -2.5% (inactive).
The result for `O=CNc1cc(-c2ccc(C(=O)N3CCOCC3)cc2)cn2c(-c3ccc(F)cc3)cnc12` reads -2.13% (inactive); that for `CCOC(=O)c1cc2cc(-c3c(C(=O)OCC)oc4cc(O)cc(O)c4c3=O)ccc2o1`, -3.39% (inactive).
For `Cc1ccc(SCC(=O)NC(=O)NCc2ccco2)c(C)c1`, the activation was -0.59% (inactive).
`O=C(CCCCCN1C(=O)C2C3C=CC(C3)C2C1=O)Nc1ccccn1` (configuration not stated): the activation was -1.58% (inactive).
For the compound `CCCCC(CC)CNC(=O)CCCCn1c(=O)[nH]c2ccsc2c1=O` (configuration not stated), the activation was -1.68% (inactive).
For `CCC(c1nc2ccccc2[nH]1)n1c(=O)c(-c2cccs2)nc2ccccc21` (configuration not stated), the activation is -3.44% (inactive).
Take `CC(C)CC(=O)N/C(N)=N/c1nc2ccccc2s1`: the activation is 5.04% (inactive).
The same measure for `COc1ccc(S(=O)(=O)N(C)C)cc1NC(=O)CSc1ncccn1`: 1.65% (inactive).
As for `O=C(CSc1nc2ccccc2[nH]1)c1cccs1`, the activation is 8.32% (active).
With `Cc1ccc(NC(=S)NNC(=O)CSc2nnc(SCc3ccccc3Cl)s2)cc1`, the activation was -6.06% (inactive).
The result for `O=C(c1cc(COc2ccc(F)cc2F)on1)N1CCOCC1` reads 2.32% (inactive); that for `Nc1ccc2c(c1)C(=Cc1cccnc1)c1ccccc1-2`, 0.27% (inactive); that for `Cc1ccc(C)c(NC2=NCC(=O)N2c2ccc3c(c2)OCCO3)c1`, 2.74% (inactive).
The same measure for `Cn1sc(=O)c2cc(S(=O)(=O)NC3CC3)ccc21`: 8.34% (active); for `CCCCOCCCNC(=O)C[C@H]1C[C@@]2(C(=O)OC)C(=C[C@H](COCc3ccccc3)O[C@@H]2C)N(Cc2cccc3ccccc23)C1=O`: -2.77% (inactive).
The result for `COc1ccc(C)cc1NC(=O)c1cc(-c2ccccc2)nc2c1cnn2C(C)C` reads -4.75% (inactive); that for `COC(=O)c1sc(-c2ccc(C(C)(C)C)cc2)cc1NC(=O)/C=C/C(=O)O`, 9.14% (active).
`CSc1ccc(C#N)cc1NC(=O)c1ccc(Cl)cc1`: the activation is -0.91% (inactive).
The result for `N#CCC[C@H]1CC[C@]2(CCCN(Cc3ccc(Cl)cc3)C2)O1` reads -3.04% (inactive); that for `C[C@@H]1ON(C)[C@H]2C[C@H]3c4[nH]c5cccc(-c6ccc7c(c6)OCO7)c5c4CCN3C[C@@H]12`, -5.68% (inactive).
As to `O=S1(=O)C[C@@H](N2CCN(CCO)CC2)[C@H](COCc2ccccc2)N1`, the activation was -4.94% (inactive).
The result for `COc1cccc(NC(=O)CSc2nnc(-c3cccnc3)o2)c1` reads -0.51% (inactive); that for `COC(=O)C[C@@H]1CC[C@@H]2[C@@H](COc3ccc(NC(=O)Nc4ccc(F)c(F)c4)cc3C(=O)N2C)O1`, -2.75% (inactive).
On to `COc1ccc(Cn2ccc3ccc(-c4ccc5ccn(Cc6ccccc6C)c5c4)cc32)cc1`, for which the activation is -1.41% (inactive).
The same measure for `Cc1ccc(Cn2cc(CN3[C@@H](C)COc4cc(Br)ccc4S3(=O)=O)nn2)cc1`: -6.23% (inactive); for `N#C/C=C1\Sc2ccccc2C(=O)N1CC(=O)N1CCN(S(=O)(=O)c2ccccc2)CC1`: 6.51% (inactive).
Regarding `COc1cc(/C=N/NC(=O)c2ccccc2)ccc1OS(=O)(=O)c1ccccc1`, the activation is 11.6% (active).
As for `CCOc1cc(NC(=S)NCCCOC)c(OCC)cc1NC(=O)c1ccco1`, the activation is 9.88% (active).
Consider `Cn1cccc1C(=O)Nc1nccs1`, for which the activation was 1.12% (inactive).
With `COCc1nc2ccccc2n1Cc1ccccc1Br`, the activation is -3.44% (inactive).
Regarding `Cc1ccc(NC(=S)N2CCN(c3ncccn3)CC2)cc1C`, the activation was 2.65% (inactive).
For `COC(=O)C1C(=O)c2c([nH]c(C(=O)OCCSC)c2C)CC1C` (configuration not stated), the activation is 15.2% (active).
As to `Cc1cc(NC(=O)[C@H](C)NC(=O)c2ccco2)ccc1Br`, the activation was -1.37% (inactive).
Take `C=CCN1C(=O)[C@@H](CC(=O)N2CCN(C(=O)OCC)CC2)[C@]2(C(=O)OCC)CCCCC/C=C/12`: the activation was 0.06% (inactive).
Turning to `Cc1nc2ccccc2nc(=O)c1NNc1ccc([N+](=O)[O-])cc1`, the activation was 2.04% (inactive).
As to `COC(C(=O)Nc1ccc(S(=O)(=O)Nc2ccc(C)c(C)c2)cc1)c1ccccc1` (configuration not stated), the activation was -2.54% (inactive).
For the compound `Cc1ccc(C(=O)N(Cc2ccccn2)CC2CCCO2)cc1` (configuration not stated), the activation was -2.73% (inactive).
With `COC(=O)c1cc(S(=O)(=O)N2CCN(C(=O)C3CCCO3)CC2)cn1C` (configuration not stated), the activation is -1.22% (inactive).
In the case of `CC(=O)OC12CCCN(C1)/C(=C/c1ccncc1)C2` (configuration not stated), the activation was -3.2% (inactive).
In the case of `COc1cc(NC(=S)N2CCCC(C)C2)cc(OC)c1OC` (configuration not stated), the activation was 3.14% (inactive).
The same measure for `Cc1nn(C(C)(C)C)c(OC(=O)CC(C)C)c1S(=O)(=O)c1ccccc1`: -0.75% (inactive).
With `O=C(CCS(=O)(=O)c1ccccc1)Nc1ccc(Cl)c(Cl)c1`, the activation was 1.57% (inactive).
